DAX1 inh-1 = DAX1 (NR0B1) inhibition, primary screen. actives 1.1% (n = 370,000). HEK293T StAR-luciferase reporter, SF-1/DAX-1 repression relief. inhibition, % at 6.8 µM;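 active = inhibition above the mean over all tested compounds plus 3 SD, cut at about 3.6% in these data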;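 also: higher inhibition means more luminescence from relief of DAX-1 repression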
DAX1 inh-2 = NR0B1 (DAX1) inhibition; actives 0.99% (n = 340,000); P51843; HEK293 Gal4-DAX1 luciferase reporter, luminescence; inhibition, % at 6.75 µM;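 active = inhibition above the mean over all tested compounds plus 3 SD, cut at about 4.2% in these data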;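 also: inhibition shows as a rise in luminescence from relieved DAX1 repression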
Target sequence (P51843 207-470 limits assumed): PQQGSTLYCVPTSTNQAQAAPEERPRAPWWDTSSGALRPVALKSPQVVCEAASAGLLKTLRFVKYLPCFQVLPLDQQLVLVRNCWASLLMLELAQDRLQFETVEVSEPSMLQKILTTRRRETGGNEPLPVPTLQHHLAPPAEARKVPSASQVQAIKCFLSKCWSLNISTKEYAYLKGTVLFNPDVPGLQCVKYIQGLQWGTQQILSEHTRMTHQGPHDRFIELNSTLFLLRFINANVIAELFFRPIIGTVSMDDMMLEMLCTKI
hgDAF-12 ag = hgDAF-12 agonism, primary luciferase screen; AID 687014; actives 1.8% (n = 370,000); HEK293 GAL4-hgDAF12 UAS-luciferase reporter, agonist luminescence; normalized to butyrate control; activation, % at 6.8 µM;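 active = activation above a cutoff set at the mean of all screened compounds plus 3 SD, cut at about 10% in these data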
ssDAF-12 act = activators of S. stercoralis DAF-12 nuclear receptor; activation, % at 6.8 µM; HEK293 ssDAF-12/GRIP1 lit1-tk-luc reporter, luminescence; % of 3 µM dafachronic acid response; actives 1% (n = 370,000);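 active = activation above the mean over all tested compounds plus 3 SD, cut at about 0.9% in these data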
Wee1 stabilizer = human Wee1 degradation inhibition, primary screen | reporter increase, % at 5 µM | P30291 | actives 1.2% (n = 220,000) | HeLa Luc-Wee1K328M stability, luciferase luminescence; 100% = proteasome inhibitor MG132 effect;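 active = activation above the mean of all tested compounds plus 3 SD, set per screening run, cut at about 8.8% in these data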;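 also: cells exposed to compound for 20 h before luminescence read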
hcDAF12 agonist = activates DAF-12 receptor from parasite H. contortus | HEK293 hcDAF-12 lit1-tk-luc reporter, luminescence; 0% DMSO, 100% Δ7-dafachronic acid | activation, % at 6.8 µM | actives 1.4% (n = 370,000) | AID 652067;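 active = activation above the mean of all tested compounds plus 3 SD, cut at about 5.5% in these data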
Large screens that a line does not name were inactive. Rows were chosen to be rich in hits. Some 4.6% of all compounds tested hit in one or more screens of this group.

COc1cnn(-c2ccc(C)cc2)c(=O)c1Cl	hgDAF-12 ag 12
O=C(NC1CC1)C1=C[C@H](c2ccc3c(c2)OCO3)C[C@H](OCc2ccc(CO)cc2)O1	hgDAF-12 ag 10.8
CSCCn1c(C(C)(C)C)cc(C(=O)O)c1C	none
CCn1nc(CC(=O)O)c2ccccc2c1=O	none
O=C(Cc1csc(Nc2nc(=S)[nH]c3ccccc23)n1)NCc1cccc(Cl)c1	hcDAF12 agonist 6.5
CN(C)S(=O)(=O)c1cccc(NC(=O)COC(=O)c2cc3ccccc3oc2=O)c1	DAX1 inh-2 5.3, hgDAF-12 ag 13
N#Cc1cc(Nc2c(N)nc[nH]c2=O)c([N+](=O)[O-])cc1C#N	hcDAF12 agonist 6.0 (no result: Wee1 stabilizer)
Cc1[nH]c2ccccc2c1/C=N/NC(=O)c1ccccc1	DAX1 inh-2 4.5 (no result: Wee1 stabilizer)
NC(=O)C(=O)N/N=C1\CCc2ccccc21	hcDAF12 agonist 6.0
NS(=O)(=O)c1ccc(NCC2COc3ccccc3O2)c([N+](=O)[O-])c1 (centres undefined)	hgDAF-12 ag 11.2
CCS(=O)(=O)N1CCC(C(=O)NCCCOC)CC1	Wee1 stabilizer 10.2
Cc1ccc(CSc2nnc(-c3cc(-c4ccc(C)cc4)n[nH]3)n2N)cc1	none (no result: DAX1 inh-2, Wee1 stabilizer)
Cc1ccc(NC(=O)Cn2c(O)c(N=NC(=O)c3cc([N+](=O)[O-])ccc3O)c3ccccc32)cc1	none (no result: DAX1 inh-1, DAX1 inh-2, hgDAF-12 ag, ssDAF-12 act, hcDAF12 agonist)
CSc1ccc(Cl)c(C(=O)Nc2ccc(Cl)cn2)c1	none
CCNC(=O)Nc1ccc(-n2nc(C)c(C(=O)OCC)c2C)nc1	DAX1 inh-2 4.8
COC(=O)N/N=C\c1ccccc1OC/C=C/c1ccccc1	none (no result: Wee1 stabilizer)
Cn1c2ccccc2c2cc(C(=O)O)ccc21	hcDAF12 agonist 5.9
CC(C)CN(CCCNC(=O)CN1C(=O)CSc2ccc(S(=O)(=O)N3CCOCC3)cc21)CC(C)C	ssDAF-12 act 0.9
CCCCCN1CC(O)=C(c2nc3ccccc3[nH]2)C1=N	Wee1 stabilizer 10.1
O=C(OCCCCSc1nnc(-c2cccc3ccccc23)o1)c1ccc(F)cc1	none (no result: DAX1 inh-1, DAX1 inh-2, Wee1 stabilizer)
CCOc1ccc(S(=O)(=O)Nc2cc(SCC(=O)O)c(O)c3ccccc23)cc1	ssDAF-12 act 1.5 (no result: Wee1 stabilizer)
COc1ccc(/C=N/NC(=O)c2ccoc2C)cc1OC	none
CC(C)(C)c1ccc(C(=O)NCC(=O)N2CCCC2)cc1	none (no result: Wee1 stabilizer)
Cc1ccccc1NC(=S)NC(=O)COc1ccccc1C	none (no result: Wee1 stabilizer)
Cc1cc(C(=O)COC(=O)C23CC4CC(CC(O)(C4)C2)C3)c(C)n1C	DAX1 inh-2 4.5, hgDAF-12 ag 11 (no result: Wee1 stabilizer)
COCCN(CC(=O)Nc1cccc(C)c1C)C(=O)c1oc2ccccc2c1C	none (no result: Wee1 stabilizer)
CC[C@@H]1CCCCc2ccccc2[C@H](C(=O)C[C@H](O)CC(C)=O)OC1=O	none (no result: Wee1 stabilizer)
COc1cccc(C2Oc3ccccc3C3CC(c4cccs4)=NN32)c1 (centres undefined)	hcDAF12 agonist 5.8 (no result: DAX1 inh-2)
O=C(Oc1nsnc1N1CCOCC1)N1CCCC1	none
COc1ccccc1C(=O)NNC1=C(C(=O)C(F)(F)F)CCC1	ssDAF-12 act 0.9
C[C@H](NC(=O)c1ccco1)C(=O)Nc1nnc(SCc2ccccc2)s1	DAX1 inh-1 3.7 (no result: Wee1 stabilizer)
CC1(C(=O)NS(=O)(=O)C2CC2)CCN(C(=O)c2ccc3ccccc3n2)C1 (centres undefined)	none (no result: DAX1 inh-2, Wee1 stabilizer)
Cc1ccc(Cn2ncc3c(NCCN(C)C)ncnc32)cc1	none (no result: Wee1 stabilizer)
CC(C)(C)OC(=O)N/N=C\C=C\c1ccc2c(c1)OCO2	hgDAF-12 ag 13
O=C(O)COCc1nc2ccccc2s1	none
CCOC(=O)NC(=O)CSc1nc(C)cc(C)c1C#N	hgDAF-12 ag 12.6

Compound activity (PubChem)
